Source: the supplement of paper PMC8728848
The entries come from a sample that favours the strongest signals as a whole.

Legend:
Assay in all cases: glycan array binding signal (z-score within array); higher = stronger binding
Details in all cases: glycan notation: IUPAC condensed, linker removed
[1] = molecular target: Fuc(a1-2)Gal(b1-3)GalNAc(a1-3)[Fuc(a1-2)]Gal(b1-4)GlcNAc
Procedure, shortened: (§1)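 Glycan array data came from 3228 arrays in the Consortium for Functional Glycomics database, and only arrays with an available protein sequence were kept. Glycan names were put into IUPAC-condensed notation, and columns mapping to the same glycan were averaged. The binding signal is a within-array Z-score, averaged across arrays of one protein sequence run at different concentrations or buffers and across linkers. A negative Z-score can be read as non-binding.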

[2] = molecular target: Fuc(a1-2)Gal(b1-3)GalNAc(b1-3)Gal(a1-4)Gal(b1-4)Glc
Procedure, shortened: as §1

[3] = molecular target: Fuc(a1-2)Gal(b1-3)GlcNAc(b1-2)Man(a1-3)[Fuc(a1-2)Gal(b1-3)GlcNAc(b1-2)Man(a1-6)]Man(b1-4)GlcNAc(b1-4)[Fuc(a1-6)]GlcNAc
Procedure, shortened: as §1

[4] = molecular target: Fuc(a1-2)Gal(b1-4)GlcNAc(b1-6)GalNAc
Procedure, shortened: as §1

Fuc(a1-2)Gal6S(b1-4)Glc = molecular target: Fuc(a1-2)Gal6S(b1-4)Glc
Procedure, shortened: as §1

[5] = molecular target: Fuc(a1-2)[Gal(a1-3)]Gal(b1-4)GlcNAc(b1-3)GalNAc
Procedure, shortened: as §1

[6] = molecular target: Fuc(a1-3)[Gal(b1-4)]GlcNAc6S
Procedure, shortened: as §1

Fuc(a1-4)GlcNAc = molecular target: Fuc(a1-4)GlcNAc
Procedure, shortened: as §1

Gal(a1-3)Gal(b1-3)GlcNAc = molecular target: Gal(a1-3)Gal(b1-3)GlcNAc
Procedure, shortened: as §1

[7] = molecular target: Gal(a1-3)Gal(b1-4)[Fuc(a1-3)]GlcNAc
Procedure, shortened: as §1

[8] = molecular target: Gal(a1-3)Gal(b1-4)[Fuc(a1-3)]GlcNAc(b1-2)Man(a1-3)[Gal(a1-3)Gal(b1-4)[Fuc(a1-3)]GlcNAc(b1-2)Man(a1-6)]Man(b1-4)GlcNAc(b1-4)GlcNAc
Procedure, shortened: as §1

[9] = molecular target: Gal(a1-3)[Gal(a1-4)]Gal(b1-4)GlcNAc
Procedure, shortened: as §1

Gal(a1-4)Gal(b1-4)Glc = molecular target: Gal(a1-4)Gal(b1-4)Glc
Procedure, shortened: as §1

Gal(b1-3)Gal = molecular target: Gal(b1-3)Gal
Procedure, shortened: as §1

[10] = molecular target: Gal(b1-3)GalNAc(b1-3)Gal(a1-4)Gal(b1-4)Glc
Procedure, shortened: as §1

[11] = molecular target: Gal(b1-3)GalNAc(b1-4)[Neu5Ac(a2-3)]Gal(b1-4)Glc
Procedure, shortened: as §1

[12] = molecular target: Gal(b1-3)GlcNAc(b1-3)GalNAc
Procedure, shortened: as §1

[13] = molecular target: Gal(b1-3)[Neu5Ac(a2-6)]GalNAc
Procedure, shortened: as §1

[14] = molecular target: Gal(b1-3)[Neu5Ac(a2-6)]GlcNAc(b1-4)Gal(b1-4)Glc
Procedure, shortened: as §1

[15] = molecular target: Gal(b1-3)[Neu5Ac(b2-6)]GalNAc
Procedure, shortened: as §1

[16] = molecular target: Gal(b1-4)GlcNAc(b1-2)Man(a1-3)[Gal(b1-4)GlcNAc(b1-2)Man(a1-6)]Man(b1-4)GlcNAc(b1-4)GlcNAc
Procedure, shortened: as §1

[17] = molecular target: Gal(b1-4)GlcNAc(b1-2)Man(a1-6)[GlcNAc(b1-2)Man(a1-3)]Man(b1-4)GlcNAc(b1-4)GlcNAc
Procedure, shortened: as §1

[18] = molecular target: Gal(b1-4)GlcNAc(b1-3)Gal(b1-4)GlcNAc(b1-3)Gal(b1-4)GlcNAc(b1-3)Gal(b1-4)GlcNAc(b1-3)Gal(b1-4)GlcNAc(b1-3)Gal(b1-4)GlcNAc(b1-2)Man(a1-3)[Gal(b1-4)GlcNAc(b1-3)Gal(b1-4)GlcNAc(b1-3)Gal(b1-4)GlcNAc(b1-3)Gal(b1-4)GlcNAc(b1-3)Gal(b1-4)GlcNAc(b1-3)Gal(b1-4)GlcNAc(b1-2)Man(a1-6)]Man(b1-4)GlcNAc(b1-4)GlcNAc
Procedure, shortened: as §1

[19] = molecular target: Gal(b1-4)GlcNAc(b1-3)[Gal(b1-4)GlcNAc(b1-6)]Gal(b1-4)GlcNAc
Procedure, shortened: as §1

[20] = molecular target: Gal(b1-4)GlcNAc(b1-6)GalNAc
Procedure, shortened: as §1

Gal(b1-6)Gal = molecular target: Gal(b1-6)Gal
Procedure, shortened: as §1

[21] = molecular target: Gal3S(b1-3)[Fuc(a1-4)]GlcNAc
Procedure, shortened: as §1

Gal3S4S(b1-4)GlcNAc = molecular target: Gal3S4S(b1-4)GlcNAc
Procedure, shortened: as §1

Gal3S6S(b1-4)GlcNAc = molecular target: Gal3S6S(b1-4)GlcNAc
Procedure, shortened: as §1

Gal6P(b1-4)GlcNAc = molecular target: Gal6P(b1-4)GlcNAc
Procedure, shortened: as §1

GalNAc(a1-3)GalNAc = molecular target: GalNAc(a1-3)GalNAc
Procedure, shortened: as §1

[22] = molecular target: GalNAc(a1-3)GalNAc(b1-3)Gal(a1-4)Gal(b1-4)GlcNAc
Procedure, shortened: as §1

[23] = molecular target: GlcNAc(b1-2)[GlcNAc(b1-4)]Man(a1-3)[GlcNAc(b1-4)][GlcNAc(b1-2)Man(a1-6)]Man(b1-4)GlcNAc(b1-4)GlcNAc
Procedure, shortened: as §1

[24] = molecular target: GlcNAc(b1-3)Gal(b1-4)GlcNAc(b1-6)[GlcNAc(b1-3)Gal(b1-3)]GalNAc
Procedure, shortened: as §1

[25] = molecular target: Kdn(a2-3)Gal(b1-4)[Fuc(a1-3)]GlcNAc
Procedure, shortened: as §1

[26] = molecular target: Man(a1-2)Man(a1-2)Man(a1-3)Man
Procedure, shortened: as §1

[27] = molecular target: Man(a1-2)Man(a1-2)Man(a1-6)[Man(a1-3)]Man
Procedure, shortened: as §1

[28] = molecular target: Man(a1-3)[Man(a1-6)]Man(a1-6)[Man(a1-3)]Man
Procedure, shortened: as §1

[29] = molecular target: Neu5Ac(a2-3)Gal(b1-3)GlcNAc(b1-6)GalNAc
Procedure, shortened: as §1

[30] = molecular target: Neu5Ac(a2-3)Gal(b1-4)GlcNAc(b1-2)[Neu5Ac(a2-3)Gal(b1-4)GlcNAc(b1-4)]Man(a1-3)[GlcNAc(b1-4)][Neu5Ac(a2-3)Gal(b1-4)GlcNAc(b1-2)[Neu5Ac(a2-3)Gal(b1-4)GlcNAc(b1-6)]Man(a1-6)]Man(b1-4)GlcNAc(b1-4)GlcNAc
Procedure, shortened: as §1

[31] = molecular target: Neu5Ac(a2-3)Gal(b1-4)GlcNAc(b1-2)[Neu5Ac(a2-3)Gal(b1-4)GlcNAc(b1-6)]Man(a1-6)[Neu5Ac(a2-3)Gal(b1-4)GlcNAc(b1-2)Man(a1-3)]Man(b1-4)GlcNAc(b1-4)GlcNAc
Procedure, shortened: as §1

[32] = molecular target: Neu5Ac(a2-3)Gal(b1-4)GlcNAc(b1-3)Gal(b1-4)GlcNAc(b1-3)Gal(b1-4)GlcNAc
Procedure, shortened: as §1

[33] = molecular target: Neu5Ac(a2-3)Gal(b1-4)GlcNAc(b1-3)Gal(b1-4)GlcNAc(b1-3)[Neu5Ac(a2-3)Gal(b1-4)GlcNAc(b1-3)Gal(b1-4)GlcNAc(b1-6)]GalNAc
Procedure, shortened: as §1

[34] = molecular target: Neu5Ac(a2-3)Gal(b1-4)GlcNAc6S
Procedure, shortened: as §1

[35] = molecular target: Neu5Ac(a2-3)Gal(b1-4)[Fuc(a1-3)]GlcNAc6S
Procedure, shortened: as §1

[36] = molecular target: Neu5Ac(a2-6)Gal(b1-4)GlcNAc(b1-2)Man(a1-3)[Neu5Ac(a2-6)Gal(b1-4)GlcNAc(b1-2)Man(a1-6)]Man(b1-4)GlcNAc(b1-4)GlcNAc
Procedure, shortened: as §1

[37] = molecular target: Neu5Ac(a2-6)Gal(b1-4)GlcNAc(b1-2)Man(a1-6)[Gal(b1-4)GlcNAc(b1-2)Man(a1-3)]Man(b1-4)GlcNAc(b1-4)GlcNAc
Procedure, shortened: as §1

[38] = molecular target: Neu5Ac(a2-6)Gal(b1-4)GlcNAc(b1-2)Man(a1-6)[GlcNAc(b1-2)Man(a1-3)]Man(b1-4)GlcNAc(b1-4)GlcNAc
Procedure, shortened: as §1

[39] = molecular target: Neu5Ac(a2-6)Gal(b1-4)GlcNAc(b1-2)[Neu5Ac(a2-6)Gal(b1-4)GlcNAc(b1-4)]Man(a1-3)[GlcNAc(b1-4)][Neu5Ac(a2-6)Gal(b1-4)GlcNAc(b1-2)[Neu5Ac(a2-6)Gal(b1-4)GlcNAc(b1-6)]Man(a1-6)]Man(b1-4)GlcNAc(b1-4)GlcNAc
Procedure, shortened: as §1

Neu5Ac(a2-6)GalNAc = molecular target: Neu5Ac(a2-6)GalNAc
Procedure, shortened: as §1

[40] = molecular target: Neu5Ac(a2-6)GalNAc(b1-4)GlcNAc
Procedure, shortened: as §1

[41] = molecular target: Neu5Ac(a2-6)GalNAc(b1-4)GlcNAc6S
Procedure, shortened: as §1

[42] = molecular target: Neu5Ac(a2-8)Neu5Ac(a2-3)Gal(b1-4)GlcNAc
Procedure, shortened: as §1

[43] = molecular target: Neu5Ac(a2-8)Neu5Ac(a2-8)Neu5Ac(a2-3)[Gal(b1-3)GalNAc(b1-4)]Gal(b1-4)Glc
Procedure, shortened: as §1

[44] = molecular target: Neu5Gc(a2-3)Gal(b1-4)GlcNAc
Procedure, shortened: as §1

[45] = molecular target: Neu5Gc(a2-8)Neu5Ac(a2-3)Gal(b1-4)GlcNAc
Procedure, shortened: as §1

[46] = molecular target: Neu5Gc(a2-8)Neu5Gc(a2-6)Gal(b1-4)GlcNAc
Procedure, shortened: as §1

B1: DCIR1 (Mus musculus), Q9QZ15 (protein)
chain: MASEITYAEVKFKNESNSLHTYSESPAAPREKPIRDLRKPGSPSLLLTSLMLLLLLLAITFLVAFIIYFQKYSQLLEEKKAAKNIMHNELNCTKSVSPMEDKVWSCCPKDWRLFGSHCYLVPTVSSSASWNKSEENCSRMGAHLVVIQSQEEQDFITGILDTHAAYFIGLWDTGHRQWQWVDQTPYEESITFWHNGEPSSGNEKCATIIYRWKTGWGWNDISCSLKQKSVCQMKKINL
glycan array binding signal (z-score) [1]: 0.031 | glycan array binding signal (z-score) [2]: 3.31 | glycan array binding signal (z-score) [3]: 3.05 | glycan array binding signal (z-score) [4]: 3.97 | glycan array binding signal (z-score) (Fuc(a1-2)Gal6S(b1-4)Glc): 1.87 | glycan array binding signal (z-score) [5]: -0.604 | glycan array binding signal (z-score) [6]: 1.43 | glycan array binding signal (z-score) (Fuc(a1-4)GlcNAc): -0.807 | glycan array binding signal (z-score) (Gal(a1-3)Gal(b1-3)GlcNAc): 7.14 | glycan array binding signal (z-score) [7]: -0.171 | glycan array binding signal (z-score) [8]: 2.31 | glycan array binding signal (z-score) [9]: 3.21 | glycan array binding signal (z-score) (Gal(a1-4)Gal(b1-4)Glc): 0.74 | glycan array binding signal (z-score) (Gal(b1-3)Gal): -0.894 | glycan array binding signal (z-score) [10]: 0.592 | glycan array binding signal (z-score) [11]: 2.65 | glycan array binding signal (z-score) [12]: -0.841 | glycan array binding signal (z-score) [13]: -0.767 | glycan array binding signal (z-score) [14]: 3.38 | glycan array binding signal (z-score) [15]: -0.696 | glycan array binding signal (z-score) [16]: -0.217 | glycan array binding signal (z-score) [17]: 0.904 | glycan array binding signal (z-score) [18]: -0.907 | glycan array binding signal (z-score) [19]: -0.693 | glycan array binding signal (z-score) [20]: 1.01 | glycan array binding signal (z-score) (Gal(b1-6)Gal): -0.786 | glycan array binding signal (z-score) [21]: -0.369 | glycan array binding signal (z-score) (Gal3S4S(b1-4)GlcNAc): -0.376 | glycan array binding signal (z-score) (Gal3S6S(b1-4)GlcNAc): 0.218 | glycan array binding signal (z-score) (Gal6P(b1-4)GlcNAc): -0.489 | glycan array binding signal (z-score) (GalNAc(a1-3)GalNAc): -0.78 | glycan array binding signal (z-score) [22]: 2.31 | glycan array binding signal (z-score) [23]: -0.101 | glycan array binding signal (z-score) [24]: -0.947 | glycan array binding signal (z-score) [25]: 2.92 | glycan array binding signal (z-score) [26]: -0.962 | glycan array binding signal (z-score) [27]: 4.44 | glycan array binding signal (z-score) [28]: 0.267 | glycan array binding signal (z-score) [29]: 0.265 | glycan array binding signal (z-score) [30]: -0.887 | glycan array binding signal (z-score) [31]: 0.375 | glycan array binding signal (z-score) [32]: -0.844 | glycan array binding signal (z-score) [33]: 1.36 | glycan array binding signal (z-score) [34]: 0.145 | glycan array binding signal (z-score) [35]: -0.532 | glycan array binding signal (z-score) [36]: -0.079 | glycan array binding signal (z-score) [37]: -0.16 | glycan array binding signal (z-score) [38]: 2.04 | glycan array binding signal (z-score) [39]: -0.823 | glycan array binding signal (z-score) (Neu5Ac(a2-6)GalNAc): 2.86 | glycan array binding signal (z-score) [40]: -0.517 | glycan array binding signal (z-score) [41]: -0.058 | glycan array binding signal (z-score) [42]: -1.1 | glycan array binding signal (z-score) [43]: 2.88 | glycan array binding signal (z-score) [44]: -0.678 | glycan array binding signal (z-score) [45]: -1.04 | glycan array binding signal (z-score) [46]: -0.802
